# CHO-K1 Ca ag: counter-screen for M1 agonists: effect in parental CHO-K1 cells; activation, % at 3 µM; AID 602248; Fluo-8 calcium fluorescence; scaled to maximal ATP response, vehicle zero; hit rate 0.48% among 360,000; in the data active = activation above about 15%;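 note: untransfected CHO-K1 host cells lacking M1 receptor as counterscreen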
# CHRM1 agonist: human M1 muscarinic receptor agonism; P11229; CHO-K1 hM1, Fluo-8 calcium fluorescence, agonist mode; 0% DMSO, 100% acetylcholine EC100; activation, % at 3 µM; hit rate 0.33% among 360,000;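 active = activation above the run's mean compound activation plus 3 SD, cut at about 16% in these data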;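 note: peak over basal fluorescence ratio within a 140 s kinetic read after compound addition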
# Target sequence (P11229 whole entry, looked up): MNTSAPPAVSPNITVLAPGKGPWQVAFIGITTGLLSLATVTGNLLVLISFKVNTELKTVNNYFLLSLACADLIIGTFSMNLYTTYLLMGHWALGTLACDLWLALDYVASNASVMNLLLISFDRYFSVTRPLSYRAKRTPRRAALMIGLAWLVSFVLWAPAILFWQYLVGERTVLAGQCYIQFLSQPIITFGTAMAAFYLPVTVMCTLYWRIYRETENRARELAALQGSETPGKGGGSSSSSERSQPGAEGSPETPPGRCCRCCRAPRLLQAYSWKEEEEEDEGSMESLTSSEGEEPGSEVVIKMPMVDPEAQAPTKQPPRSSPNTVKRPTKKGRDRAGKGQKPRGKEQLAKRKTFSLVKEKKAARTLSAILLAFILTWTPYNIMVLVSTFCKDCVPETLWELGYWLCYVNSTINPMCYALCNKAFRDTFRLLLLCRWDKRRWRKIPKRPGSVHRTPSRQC
# CHRM1 antagonist: antagonists of human M1 muscarinic receptor; P11229; CHO-K1 hM1, Fluo-8 calcium fluorescence, ACh EC80 antagonist; inhibition, % at 3 µM; hit rate 1.3% among 360,000; AID 588852;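 active = percent inhibition above its own plate's cutoff, namely the mean of that plate's compound wells plus 3 SD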;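 note: peak over basal fluorescence ratio during 140 s after agonist addition; 0% = ACh EC80 plus DMSO and 100% = DMSO alone without agonist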
# M1 PAM parental: nonselective activator or artifact in parental CHO-K1 calcium assay; ATP EC20, Fluo-8 calcium fluorescence; 0% at ATP EC20, 100% at ATP max; activation, % at 3 µM; hit rate 0.02% among 360,000; AID 602247;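 active = activation above the run cutoff, the mean activation of all test compounds plus 3 SD, cut at about 40% in these data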;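 note: peak over basal fluorescence ratio in a 140 s read after ATP addition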
# CHO-K1 Ca antag: nonselective inhibitor or artifact in parental CHO-K1 cells; ATP-induced calcium, Fluo-8 fluorescence; inhibition, % at 3 µM; hit rate 0.6% among 360,000; AID 602250;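 active = inhibition above a per-plate cutoff, the plate's mean sample inhibition plus 3 SD, cut at about 24% in these data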;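 note: 0% = DMSO plus EC80 ATP and 100% = DMSO alone without ATP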
# M1 PAM: potentiates human M1 receptor response to acetylcholine; P11229; CHO-K1 hM1, Fluo-8 calcium fluorescence, ACh EC20; 0% = ACh EC20, 100% = maximal ACh; activation, % at 3 µM; hit rate 0.088% among 360,000; in the data active = activation above about 19%, passing the limit was not always enough
# The depositor's hits bear a star; ! = a repeat was not active. Rows were chosen to be rich in hits. Some 2.3% of all compounds tested hit in one or more screens of this group.
SMILES,CHO-K1 Ca ag,CHRM1 agonist,CHRM1 antagonist,M1 PAM parental,CHO-K1 Ca antag,M1 PAM
COc1cccc(C(=O)OC2CCN(C)CC2)c1,-0.8,-10.2,10.2,-13.9,29.1*,-8.7
Cn1c(CCN2CCN(c3ccc(F)cc3)CC2)nc2cc(NC(=O)c3ccco3)ccc21,0.1,-7.2,27.4*,-4.4,15.8,-20.9
CC(=O)Nc1ccc(NC(=O)CSc2nnc3ccc(-c4cccnc4)nn23)cc1,0.0,-0.5,19.9*,-13.9,3.9,-7.7
Cc1cc(C)cc(NC(=O)c2ccc(CSc3nnnn3C)cc2)c1,4.4,1.8,27.9*,-0.8,14.6,-8.0
Cn1nc(CC(=O)Nc2ccc3c(c2)OCCO3)c2ccccc2c1=O,11.8,2.3,30.9*,-10.7,27.5*,-11.4
CN(C(=O)CSc1nc2ccccc2c(=O)n1C)C1CCS(=O)(=O)C1 (stereo not given),0.3,5.8,-14.3,10.9,-10.2,7.4
CCCCOc1ccccc1C(=O)NNC(=S)NC(=O)c1ccccc1[N+](=O)[O-],13.5,19.0*,-7.1,-2.9,1.1,-2.0
CN1CCCN(S(=O)(=O)c2ccccc2)CC1,0.6,-11.5,33.1*,-11.1,-14.7,-21.8
COC(=O)c1ccc(CNC(=O)c2cc(S(=O)(=O)NCc3ccccc3)ccc2C)cc1,2.8,1.3,-0.3,-10.7,24.5*,0.4
COCCN(C(=O)COC(=O)C(c1ccccc1)c1ccccc1)c1c(N)n(Cc2ccccc2)c(=O)[nH]c1=O,0.1,-3.5,-13.0,7.1,1.9,11.7
CCC(=O)Nc1ccc(NC(=S)NC(=O)/C=C/c2ccco2)cc1,0.6,-1.7,-18.4,17.1,-1.2,14.2
CC(C)Cn1c(-c2ccc(Br)cc2)c[nH]c1=S,15.3*,-2.8,15.5,24.2,-23.4,-12.9
O=C1Nc2c(Cl)cc(Cl)cc2C1=O,1.4,16.2*,-14.0,7.6,-6.8,3.4
CCCc1ccc(C(C)NC(=S)NCc2ccc(F)cc2)cc1 (stereo not given),17.2*,6.5,44.5*,-9.9,16.4,-16.9
O=[N+]([O-])c1nn(-c2ccc3c(c2)OCCO3)n(O)c1=NC1CCN(Cc2ccccc2)CC1,-0.1,-9.1,46.8*,-8.1,15.7,-25.3
C[C@H]1CN([C@@H](C)CO)S(=O)(=O)c2ccc(Br)cc2O[C@@H]1CN(C)C(=O)CCN1CCCCC1,0.0,-9.7,-3.2,6.3,-9.0,1.6
O=C(O)c1ccc(N=Nc2c(O)ccc3ncccc23)cc1,-0.4,-3.9,-5.6,17.8,-3.7,6.4
COc1cccc(CNc2ccc(C)c(Cl)c2)c1,16.6*,-11.3,-11.3,5.3,0.6,6.6
Cc1ccc(S(=O)(=O)N2CCOCC2)cc1NC(=O)CN1C(=O)NC(C)(c2ccc(Cl)cc2Cl)C1=O (stereo not given),0.5,-5.0,-6.2,8.1,-15.3,2.1
Nc1cc(S(=O)(=O)Nc2ccc(Cl)cc2)ccc1N1CCOCC1,11.7,6.2,38.5*,-17.3,19.0,-13.5
O=C(CSc1ccc(Cl)cc1)N1N=CCC1c1ccccc1 (stereo not given),1.6,-6.3,1.4,12.0,-7.0,-7.0
S=C(NCCc1ccccc1)Nc1ccccc1Cl,-0.3,-11.2,-6.7,8.3,-3.5,-0.6
O=C(NCc1ccccc1)C1CCCN(c2ncnc3c2nc2n3CCCCC2)C1 (stereo not given),0.8,-3.5,0.9,0.6,0.2,6.4
COc1ccc(S(=O)(=O)n2c(N)nc3ccccc32)cc1,0.8,-10.2,99.8*,-8.9,0.0,-33.6
O=C1c2cccc3c(N4CCCCC4)ccc(c23)C(=O)N1c1ccc(O)cc1,14.8,9.5,17.5,8.4,8.4,-8.6
SMILES,CHO-K1 Ca ag,CHRM1 agonist,CHRM1 antagonist,M1 PAM parental,CHO-K1 Ca antag,M1 PAM
Cc1ccc(NC(=O)COC(=O)CN2C(=O)NC(C)(C)C2=O)cc1S(=O)(=O)N1CCOCC1,19.5*,1.0,3.9,4.5,6.1,5.9
O=C(NCCN1CCOCC1)c1ccc2c(c1)N(Cc1ccccc1)C(=O)c1ccccc1S2,0.0,-1.6,10.5,12.5,0.8,-1.4
Cc1ccccc1OCC(=O)NCC(c1ccco1)N1CCCCC1 (stereo not given),0.2,-6.5,27.8*,-12.5,8.2,-13.5
Cc1cc(C)c2nc(-c3ccccn3)cc(C(=O)N3CCCC3)c2c1,1.5,-1.6,-17.0,17.6,-12.5,11.1
O=S(=O)(c1ccc(Cl)nc1)N1CCC(Cc2ccccc2)CC1,0.6,-1.8,-12.2,7.4,-15.4,7.4
c1ccc(Cn2c(-c3ccccc3)c[n+]3c2SCCC3)cc1,1.0,-9.0,98.1*,20.3,-9.6,-25.1
Cc1ccccc1NC(=O)Cc1nc(COC(=O)c2ccc(S(C)(=O)=O)c([N+](=O)[O-])c2)cs1,3.5,-4.7,33.9*,-10.1,5.0,-25.7
Cc1c(N2C(=O)/C(=C\C3CC=CCC3)SC2=S)c(=O)n(-c2ccccc2)n1C (stereo not given),1.1,-8.3,62.1*,-6.8,-6.4,-25.9
O=C(COC(=O)c1cc(S(=O)(=O)Nc2ccccc2Cl)ccc1O)Nc1ccc(F)c(F)c1F,1.4,2.6,0.3,-14.0,-2.5,-6.1
CCOc1ccc(NS(=O)(=O)c2ccc(C(=O)NCC(c3cccs3)N3CCOCC3)cc2)cc1 (stereo not given),24.7*,28.7*,18.4,0.1,-0.7,-2.7
CCCOc1ccc(C(=O)NCC(c2cccs2)N(C)C)cc1 (stereo not given),-0.1,-13.2,8.6,0.6,8.8,-20.8
Cc1c(C(=O)NCc2ccc([N+](=O)[O-])cc2)sc(=O)n1Cc1ccc2c(c1)OCO2,11.0,18.7*,7.4,13.3,-6.0,-17.0
O=C(Nc1ccc2c(c1)OCCO2)C(c1cc2ccccc2o1)N1CCC(Cc2ccccc2)CC1 (stereo not given),0.9,-1.6,-21.9,10.6,-28.9,3.7
COc1ccccc1-c1cccc2nccn12,0.2,1.1,-17.5,7.1,2.8,10.4
CCOc1ccccc1NC(=O)CCSc1nc2n[nH]c(C)c2c(=N)n1-c1ccccc1Cl,2.4,-3.0,34.0*,21.0,-13.6,-12.9
CN(C)CCCN1C(=O)c2cccc3c(Br)ccc(c23)C1=O,1.0,-3.6,-1.6,11.8,-12.2,-1.1
Cc1cccc2c(=O)c(C(=O)NCCc3ccccc3)c[nH]c12,1.6,-2.4,30.5*,-8.6,23.4,-13.3
CC(=O)c1ccc(N2CCN(CC(O)COC(c3ccccc3)c3ccccc3C)CC2)cc1 (stereo not given),5.9,-10.1,101.2*,4.3,-3.8,-32.9
C=CCn1c(SC(C)C(=O)NC2(C#N)CCCCC2)nnc1-c1ccc(OC)cc1 (stereo not given),0.7,-3.3,33.0*,2.3,-0.1,-8.8
CSCC[C@H](NS(=O)(=O)c1ccc(C)cc1)C(=O)N1CCC(C(=O)N[C@H](C(=O)O)c2ccccc2)CC1,0.4,-0.8,-2.6,0.3,-4.5,0.8
Cc1ccc(NS(=O)(=O)c2ccc(-n3cccn3)cc2)c(C)c1,8.6,4.0,4.2,11.6,-11.6,-3.3

# Bioassay records (PubChem)
